# Test results reported in paper PMC11062922 (Nature Chemical Biology, 2023).
# Read-outs that look alike come from different tables or passages of the source.
# Experiments:
# AAK1 = tested on: AAK1; design: species or system human, MV4-11 + K-562 + COLO205 + SK-N-BE2 + OVCAR-8; details: read-out: apparent Kd, n = 1
# GAK = tested on: GAK; design: species or system human, MV4-11 + K-562 + COLO205 + SK-N-BE2 + OVCAR-8; details: read-out: apparent Kd, n = 1
# Q6ZSR9 = Q6ZSR9 (human, UniProt Q6ZSR9); design: species or system MV4-11 + K-562 + COLO205 + SK-N-BE2 + OVCAR-8; details: read-out: apparent Kd, compound concentrations: 100 nM and 1000 nM (sheet 'Samples'), n = 1
# CSNK2A1;CSNK2A3 = tested on: CSNK2A1;CSNK2A3; design: species or system human, MV4-11 + K-562 + COLO205 + SK-N-BE2 + OVCAR-8; details: read-out: apparent Kd, n = 1
# FYN = tested on: FYN; design: species or system human, MV4-11 + K-562 + COLO205 + SK-N-BE2 + OVCAR-8; details: read-out: apparent Kd, n = 1
# LCK = tested on: LCK; design: species or system human, MV4-11 + K-562 + COLO205 + SK-N-BE2 + OVCAR-8; details: read-out: apparent Kd, n = 1
# ABL1 = tested on: ABL1; design: species or system human, MV4-11 + K-562 + COLO205 + SK-N-BE2 + OVCAR-8; details: read-out: apparent Kd, n = 1
# ABL2 = tested on: ABL2; design: species or system human, MV4-11 + K-562 + COLO205 + SK-N-BE2 + OVCAR-8; details: read-out: apparent Kd, n = 1
# BCR = tested on: BCR; design: species or system human, MV4-11 + K-562 + COLO205 + SK-N-BE2 + OVCAR-8; details: read-out: apparent Kd, n = 1
# HCK = tested on: HCK; design: species or system human, MV4-11 + K-562 + COLO205 + SK-N-BE2 + OVCAR-8; details: read-out: apparent Kd, n = 1
# PTK6 = tested on: PTK6; design: species or system human, MV4-11 + K-562 + COLO205 + SK-N-BE2 + OVCAR-8; details: read-out: apparent Kd, n = 1
# RIPK2 = tested on: RIPK2; design: species or system human, MV4-11 + K-562 + COLO205 + SK-N-BE2 + OVCAR-8; details: read-out: apparent Kd, n = 1
# RIPK3 = tested on: RIPK3; design: species or system human, MV4-11 + K-562 + COLO205 + SK-N-BE2 + OVCAR-8; details: read-out: apparent Kd, n = 1
# YES1 = tested on: YES1; design: species or system human, MV4-11 + K-562 + COLO205 + SK-N-BE2 + OVCAR-8; details: read-out: apparent Kd, n = 1
# RET = tested on: RET; design: species or system human, MV4-11 + K-562 + COLO205 + SK-N-BE2 + OVCAR-8; details: read-out: apparent Kd, n = 1
# TNK1 = tested on: TNK1; design: species or system human, MV4-11 + K-562 + COLO205 + SK-N-BE2 + OVCAR-8; details: read-out: apparent Kd, n = 1
# CLK1 = tested on: CLK1; design: species or system human, MV4-11 + K-562 + COLO205 + SK-N-BE2 + OVCAR-8; details: read-out: apparent Kd; compound concentrations: 100 nM and 1000 nM (sheet 'Samples'), CATDS: 1.45453045118455E-2; n = 1
# CLK4 = tested on: CLK4; design: species or system human, MV4-11 + K-562 + COLO205 + SK-N-BE2 + OVCAR-8; details: read-out: apparent Kd; compound concentrations: 100 nM and 1000 nM (sheet 'Samples'), CATDS: 1.03422471087564E-2; n = 1
# CSNK2A2 = tested on: CSNK2A2; design: species or system human, MV4-11 + K-562 + COLO205 + SK-N-BE2 + OVCAR-8; details: read-out: apparent Kd; compound concentrations: 100 nM and 1000 nM (sheet 'Samples'), CATDS: 1.0295745768990301E-2; n = 1
# [1] = compound concentrations:100 nM and 1000 nM (sheet 'Samples')
# Sequence of Q6ZSR9 (Q6ZSR9 whole entry, looked up): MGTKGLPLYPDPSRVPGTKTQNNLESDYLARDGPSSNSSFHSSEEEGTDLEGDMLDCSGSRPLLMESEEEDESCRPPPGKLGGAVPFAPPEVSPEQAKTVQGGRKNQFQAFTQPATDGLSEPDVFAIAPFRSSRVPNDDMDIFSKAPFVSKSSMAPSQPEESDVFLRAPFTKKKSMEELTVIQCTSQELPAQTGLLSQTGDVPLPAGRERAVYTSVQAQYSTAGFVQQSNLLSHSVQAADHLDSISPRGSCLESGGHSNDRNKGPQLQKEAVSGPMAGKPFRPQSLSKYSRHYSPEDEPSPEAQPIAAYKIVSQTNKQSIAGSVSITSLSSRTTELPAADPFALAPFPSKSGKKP
smiles,measurement,setting,value
Nc1nc(-c2cccnc2)c(-c2ccnc3ccccc23)s1 [GW684083X],potency estimated from few doses,AAK1; [1],1960 nM
same,potency estimated from few doses,GAK; [1],1430 nM
Cc1nn(C)c2cc(N(C)c3ccnc(Nc4cccc(S(N)(=O)=O)c4)n3)ccc12.Cl [GW770220A],potency estimated from few doses,"AAK1; compound concentrations: 100 nM and 1000 nM (sheet 'Samples'), CATDS: 0.34831040930344798",632 nM
same,potency estimated from few doses,Q6ZSR9; CATDS: 0.39212964610314199,507 nM
COc1ccc(CNC(=O)NC2CCN(c3ccnc(Nc4cc(OC)c(OC)c(OC)c4)n3)C2)cc1 (stereo not drawn) [GSK1379748A],potency estimated from few doses,"AAK1; compound concentrations: 100 nM and 1000 nM (sheet 'Samples'), CATDS: 0.347671640618193",1680 nM
same,potency estimated from few doses,Q6ZSR9; CATDS: 0.34499454920455003,1710 nM
Cc1cccc(-c2cc(-c3c[nH]nc3-c3ccccn3)ccn2)c1 [GW679395X],potency estimated from few doses,CSNK2A1;CSNK2A3; [1],2120 nM
same,potency estimated from few doses,FYN; [1],1290 nM
same,potency estimated from few doses,LCK; [1],1330 nM
Cl.Cl.Cl.c1ccc(Oc2ccc(Nc3ccnc4cc(-c5ccc(CN6CCNCC6)o5)ccc34)cc2)nc1.c1ccc(Oc2ccc(Nc3ccnc4cc(-c5ccc(CN6CCNCC6)o5)ccc34)cc2)nc1 [GW567142A],potency estimated from few doses,"ABL1; compound concentrations: 100 nM and 1000 nM (sheet 'Samples'), CATDS: 0.106160515103876",36.7 nM
same,potency estimated from few doses,"ABL2; compound concentrations: 100 nM and 1000 nM (sheet 'Samples'), CATDS: 3.7512936282147198E-2",226 nM
same,potency estimated from few doses,"BCR; compound concentrations: 100 nM and 1000 nM (sheet 'Samples'), CATDS: 2.8038265853645699E-2",446 nM
same,potency estimated from few doses,"FYN; compound concentrations: 100 nM and 1000 nM (sheet 'Samples'), CATDS: 5.8978422577379903E-2",93.1 nM
same,potency estimated from few doses,"HCK; compound concentrations: 100 nM and 1000 nM (sheet 'Samples'), CATDS: 9.4879616105776998E-2",43.2 nM
same,potency estimated from few doses,"LCK; compound concentrations: 100 nM and 1000 nM (sheet 'Samples'), CATDS: 2.9875488877577801E-2",381 nM
same,potency estimated from few doses,"PTK6; compound concentrations: 100 nM and 1000 nM (sheet 'Samples'), CATDS: 5.6771173878132498E-2",99.7 nM
same,potency estimated from few doses,"RIPK2; compound concentrations: 100 nM and 1000 nM (sheet 'Samples'), CATDS: 5.5547059533083698E-2",104 nM
same,potency estimated from few doses,"RIPK3; compound concentrations: 100 nM and 1000 nM (sheet 'Samples'), CATDS: 2.6794845522232699E-2",500 nM
same,potency estimated from few doses,"YES1; compound concentrations: 100 nM and 1000 nM (sheet 'Samples'), CATDS: 0.102310323687496",38.7 nM
CCN(CC)CCOc1ccc(Nc2ncc3cc(-c4c(Cl)cccc4Cl)c(=O)n(C)c3n2)cc1 [SB-601273],potency estimated from few doses,ABL1; [1],72.7 nM
same,potency estimated from few doses,ABL2; [1],8.98 nM
same,potency estimated from few doses,BCR; [1],5.53 nM
same,potency estimated from few doses,FYN; [1],130 nM
same,potency estimated from few doses,GAK; [1],55.4 nM
same,potency estimated from few doses,HCK; [1],299 nM
same,potency estimated from few doses,LCK; [1],39 nM
same,potency estimated from few doses,PTK6; [1],224 nM
same,potency estimated from few doses,RET; [1],167 nM
same,potency estimated from few doses,RIPK2; [1],19.4 nM
same,potency estimated from few doses,RIPK3; [1],765 nM
same,potency estimated from few doses,TNK1; [1],631 nM
same,potency estimated from few doses,YES1; [1],80.1 nM
CC(C)c1nc(-c2cccc(NS(=O)(=O)c3ccccc3)c2)c(-c2ccnc(Nc3ccc4c(c3)CN(C)CC4)n2)s1 [GSK1649598A],potency estimated from few doses,"ABL1; compound concentrations: 100 nM and 1000 nM (sheet 'Samples'), CATDS: 2.01463365951845E-2",368 nM
same,potency estimated from few doses,"ABL2; compound concentrations: 100 nM and 1000 nM (sheet 'Samples'), CATDS: 3.9720351054025098E-2",93.8 nM
same,potency estimated from few doses,"BCR; compound concentrations: 100 nM and 1000 nM (sheet 'Samples'), CATDS: 1.4720639450574301E-2",924 nM
same,potency estimated from few doses,"FYN; compound concentrations: 100 nM and 1000 nM (sheet 'Samples'), CATDS: 1.9244455455098501E-2",413 nM
same,potency estimated from few doses,"GAK; compound concentrations: 100 nM and 1000 nM (sheet 'Samples'), CATDS: 0.115621915519597",19.8 nM
same,potency estimated from few doses,"HCK; compound concentrations: 100 nM and 1000 nM (sheet 'Samples'), CATDS: 1.6425065187182699E-2",643 nM
same,potency estimated from few doses,"LCK; compound concentrations: 100 nM and 1000 nM (sheet 'Samples'), CATDS: 3.58702015349356E-2",112 nM
same,potency estimated from few doses,"PTK6; compound concentrations: 100 nM and 1000 nM (sheet 'Samples'), CATDS: 1.42958167275793E-2",1030 nM
same,potency estimated from few doses,"RIPK2; compound concentrations: 100 nM and 1000 nM (sheet 'Samples'), CATDS: 2.88864910940058E-2",167 nM
same,potency estimated from few doses,"RIPK3; compound concentrations: 100 nM and 1000 nM (sheet 'Samples'), CATDS: 1.96372512533491E-2",392 nM
same,potency estimated from few doses,"TNK1; compound concentrations: 100 nM and 1000 nM (sheet 'Samples'), CATDS: 3.1602555545839801E-2",141 nM
same,potency estimated from few doses,"YES1; compound concentrations: 100 nM and 1000 nM (sheet 'Samples'), CATDS: 2.5454428176696801E-2",216 nM
Cn1cc(C2=C(c3cn(CCCO)c4ccccc34)C(=O)NC2=O)c2ccccc21 [RO0317377-000],potency estimated from few doses,"AAK1; compound concentrations: 100 nM and 1000 nM (sheet 'Samples'), CATDS: 0.115071291343016",1300 nM
same,potency estimated from few doses,Q6ZSR9; CATDS: 0.107617362332997,1540 nM
O=C1N=C(NCc2cccs2)SC1Cc1ccc2ncccc2c1 (stereo not drawn) [RO4629078-000],potency estimated from few doses,"ABL1; compound concentrations: 100 nM and 1000 nM (sheet 'Samples'), CATDS: 1.03104130889283E-2",621 nM
same,potency estimated from few doses,"ABL2; compound concentrations: 100 nM and 1000 nM (sheet 'Samples'), CATDS: 1.75956171974825E-2",217 nM
same,potency estimated from few doses,"BCR; compound concentrations: 100 nM and 1000 nM (sheet 'Samples'), CATDS: 1.49763815406264E-2",286 nM
same,potency estimated from few doses,CLK1,302 nM
same,potency estimated from few doses,CLK4,616 nM
same,potency estimated from few doses,"CSNK2A1;CSNK2A3; compound concentrations: 100 nM and 1000 nM (sheet 'Samples'), CATDS: 1.1621769953454601E-2",472 nM
same,potency estimated from few doses,CSNK2A2,623 nM
same,potency estimated from few doses,"FYN; compound concentrations: 100 nM and 1000 nM (sheet 'Samples'), CATDS: 9.7047847946103404E-3",723 nM
same,potency estimated from few doses,"GAK; compound concentrations: 100 nM and 1000 nM (sheet 'Samples'), CATDS: 1.7863526328031998E-2",211 nM
same,potency estimated from few doses,"HCK; compound concentrations: 100 nM and 1000 nM (sheet 'Samples'), CATDS: 1.13886455432966E-2",493 nM
same,potency estimated from few doses,"LCK; compound concentrations: 100 nM and 1000 nM (sheet 'Samples'), CATDS: 1.24730570121841E-2",406 nM
same,potency estimated from few doses,"PTK6; compound concentrations: 100 nM and 1000 nM (sheet 'Samples'), CATDS: 9.8307432544906398E-3",699 nM
same,potency estimated from few doses,Q6ZSR9; CATDS: 1.4224903483056099E-2,314 nM
same,potency estimated from few doses,"RET; compound concentrations: 100 nM and 1000 nM (sheet 'Samples'), CATDS: 1.39088138771742E-2",328 nM
same,potency estimated from few doses,"RIPK2; compound concentrations: 100 nM and 1000 nM (sheet 'Samples'), CATDS: 9.4422951571236906E-3",777 nM
same,potency estimated from few doses,"TNK1; compound concentrations: 100 nM and 1000 nM (sheet 'Samples'), CATDS: 2.1497624040677302E-2",158 nM
same,potency estimated from few doses,"YES1; compound concentrations: 100 nM and 1000 nM (sheet 'Samples'), CATDS: 1.15943383738287E-2",474 nM
